We go through 10 compounds from PubChem BioAssay (Tox21).

The structures appear in SMILES notation. “And” between values parts separate entries of the source, which are not always exact repeats. Equal entries are not always repeated. Results filed as inconclusive are left out. The source made the active and inactive calls. Unless noted, the call rests on the fitted dose curve; in most records, active means well fitted curve in the direction sought with a large enough effect in the repeat runs; inconclusive means weak or mixed curves; inactive means no such curve, though single readings can be large; an effect the other way counts as inactive or inconclusive.

Assay [1] is described as follows: qHTS assay to identify small molecule agonists of the estrogen related receptor signaling pathway with the pleiotropic PPARgamma coactivator (PGC) (AID 1224823). In a few lines:
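In this quantitative high-throughput screen, an 18 h, 37 C treatment of PGC/ERR cells with compounds in DMSO preceded a One-Glo luminescence read taken after 30 min at room temperature.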

Assay [2] is described as follows: qHTS assay to identify small molecule antagonists of the estrogen related receptor (ERR) signaling pathway from Tox21 library - cell viability counter screen (AID 1224834). Further: nearly all actives have a fitted effect of over 30% in size. In a few lines: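 Seeded ERR cells were rested 6 h at 37 C/5% CO2 before compounds, positive and negative controls or DMSO were added. Incubation continued for 17.5 h, and viability was then quantified by CellTiter-Fluor fluorescence.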
(In qHTS, concentration-response curves come from the screen itself.)

Assay [3] deals with Luciferin 4-monooxygenase (Photinus pyralis) (UniProt P08659). In words: qHTS assay to identify small molecule inhibitors of firefly luciferase (AID 1224835). Further: nearly all actives have a fitted effect of over 25% in size. Further: potency means the concentration at half of the fitted maximal effect. In short, it runs like this:
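Biochemical qHTS: compounds run as interplate titrations against purified firefly enzyme, with D-luciferin and ATP each at its KM concentration. Light output recorded by CCD imaging.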

A short description of assay [4]: qHTS assay to identify small molecule agonists of the constitutive androstane receptor (CAR) signaling pathway - cell viability counter screen (AID 1224836). Further: series mostly up to about 92 µM; nearly all actives have a fitted effect of over 45% in size. In short, it runs like this: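 Fluorescence from CellTiter-Fluor indicates live cells after 23 h exposure. The human hepatoma line expresses hCAR and a CYP2B6-2.2kb reporter. Incubation medium contains 0.75 uM PK11195 (final).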

Assay [5] in a line: qHTS assay to identify small molecule antagonists of the constitutive androstane receptor (CAR) signaling pathway - cell viability counter screen (AID 1224837). Further: series mostly up to about 92 µM; nearly all actives have a fitted effect of over 45% in size. In a few lines:
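To flag cytotoxic false antagonists, HepG2 hCAR/CYP2B6-2.2kb cells were treated 23 hr with 15-concentration compound series and 50 nM CITCO at 37 C/5% CO2; CellTiter-Fluor fluorescence was the measured end point.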

The nature of assay [6]: qHTS assay to identify small molecule antagonists of the estrogen related receptor signaling pathway with the pleiotropic PPARgamma coactivator (PGC) from Tox21 10K library - cell viability counter screen (AID 1224840; active means well fitted cell-killing curve with a large enough effect in the repeat runs, not every such curve was filed as active; further: nearly all actives have a fitted effect of over 40% in size). In a few lines:
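Seeded PGC/ERR cells (2,000/well, 6 h, 37 C/5% CO2) get compound by pin tool; 17.5 h incubation at 37 C; CellTiter-Fluor added, 30 min, fluorescence measured.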

Assay [7] is described as follows: qHTS assay to identify small molecule antagonists of the estrogen related receptor signaling pathway with the pleiotropic PPARgamma coactivator (PGC) from Tox21 10K library (AID 1224841; call rule not given here; further: series mostly up to about 92 µM; actives are mostly falling curves and most rising ones were filed inactive; nearly all actives have a fitted effect of over 50% in size). In short, it runs like this: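 Test chemicals dissolved in DMSO were applied to pre-incubated (6 h) PGC/ERR cells at 2,000 cells/well for an 18 h, 37 C treatment; reporter luminescence was then read using One-Glo.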

Assay [8] can be described thus: qHTS assay to identify small molecule agonists of the estrogen related receptor signaling pathway with the pleiotropic PPARgamma coactivator (PGC) from Tox21 10K library (AID 1224842). Further: nearly all actives have a fitted effect of over 15% in size. In a few lines: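 PGC/ERR reporter cell line, 2,000 cells per well, incubated 6 h at 37 C before 23 nL compound in DMSO was added. After 18 h at 37 C, One-Glo luminescence read following 30 min at room temperature.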

Assay [9] can be described thus: qHTS assay to identify small molecule agonists of the hypoxia (HIF-1) signaling pathway - cell viability counter screen (AID 1224844; calls by dose curve; further: nearly all actives have a fitted effect of over 50% in size). In a few lines:
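HRE-bla ME-180; 0.5% dFBS; cpd 17 h, 37C, 5% CO2; CellTiter-Glo lum., 30 min RT, post-FRET read, same wells.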

Assay [10] is described as follows: qHTS assay to identify small molecule agonists of H2AX (AID 1224845; active means well fitted activation curve with a large enough effect in the signal ratio in the repeat runs, not every such curve was filed as active; the % refers to the signal ratio). In a few lines:
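Wild-type CHO-K1 cells, plated overnight, exposed 3hr at 37C to 15 concentrations (0.76% DMSO final). Lysed, then HTRF anti-pH2AX (S139) cryptate and anti-H2AX-d2 antibodies, 24 hr room temperature; 665/620 nm emission read.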

Assay [11] in a line: qHTS assay to identify small molecule antagonists of the estrogen related receptor (ERR) signaling pathway from Tox21 library (AID 1224848). Further: nearly all actives have a fitted effect of over 50% in size. In short, it runs like this:
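Compounds dissolved in DMSO are pin-transferred onto ERR reporter cells (2,000 per well) that have settled for 6 h at 37 C. Plates then incubate 18 h at 37 C before ONE-Glo luciferase reagent and a luminescence read 30 min later.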

Assay [12] is described as follows: qHTS assay to identify small molecule agonists of the estrogen related receptor (ERR) signaling pathway from Tox21 library (AID 1224849; calls by dose curve; further: nearly all actives have a fitted effect of over 15% in size). In a few lines: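 Tox21 compounds tested for ERR agonism in an NTP reporter cell line: 18 h treatment at 37 C, then ONE-Glo luminescence.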
The nature of assay [13]: qHTS RealTime-Glo MT Cell Viability Assay in HepG2 cells - 24 hour (AID 1224867). Further: nearly all actives have a fitted effect of over 50% in size. In a few lines:
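Compound treatment began 5 h after plating HepG2 cells (600/well) with NanoLuc luciferase and prosubstrate. Plates stayed at 37 C for 40 h; luminescence was captured at six time points, 0 h through 40 h.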

Assay [14] is described as follows: qHTS RealTime-Glo MT Cell Viability Assay in HEK293 cells - 32 hour (AID 1224868). In a few lines:
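Quantitative high-throughput screen of the Tox21 10K library in HEK293: cells and RealTime-Glo reagents plated together, compound added at 5 h, luminescence monitored through 40 h at 37 C.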

The nature of assay [15]: A CellTox Green Cytotoxicity Assay to monitor cytotoxicity in HEK293 cells - 0 hour (AID 1224869). Further: nearly all actives have a fitted effect of over 50% in size. In short, it runs like this: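 Tox21 screen in HEK293: membrane-impermeant cyanine dye fluoresces on binding dead-cell DNA; compound pinned 5 h post-seeding, plates held at 37 C, signal read repeatedly through 40 h.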
Assay [16] can be described thus: qHTS assay to identify small molecule agonists of the hypoxia (HIF-1) signaling pathway (AID 1224846; active means well fitted activation curve with a large enough effect in the signal ratio in the repeat runs, not every such curve was filed as active; the % refers to the signal ratio). In short, it runs like this: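 Reporter induction in HRE-bla ME-180 cells is taken as agonism: cells sit 5 hrs after plating, receive compounds or DMSO only, incubate 17 hrs at 37C under 5% CO2, and are loaded with CCF4-AM for beta-lactamase FRET measurement.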

Assay [17] can be described thus: qHTS assay to identify small molecule agonists of H2AX - cell viability counter screen (AID 1224847; calls by dose curve; further: top concentration of the series differs between compounds; nearly all actives have a fitted effect of over 30% in size). In a few lines:
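Viability of CHO-K1 (wild type) cells after 3 hr compound exposure was measured by CellTiter-Glo luminescence.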

Assay [18] deals with Nuclear receptor subfamily 1 group I member 3 (Homo sapiens) (UniProt Q14994). The experiment in a line: qHTS assay to identify small molecule antagonists of the constitutive androstane receptor (CAR) signaling pathway (AID 1224838).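 Further: HepG2 cells stably expressing hCAR with CYP2B6 luciferase reporter stimulated by CITCO; nearly all actives have a fitted effect of over 40% in size.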 In a few lines: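 Human hepatoma HepG2 cells expressing hCAR and a CYP2B6 promoter (2.2 kb) luciferase construct; compound titration (15 points) with 50 nM CITCO final, 24 h at 37 C/5% CO2; luminescence via ONE-Glo after 30 min at room temperature.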

The target is the same in assay [19]. In words: qHTS assay to identify small molecule agonists of the constitutive androstane receptor (CAR) signaling pathway (AID 1224839). Further: nearly all actives have a fitted effect of over 15% in size. Further: potency means the concentration at half of the fitted maximal effect.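 On activation: HepG2 cells stably carrying human CAR and a CYP2B6 luciferase reporter; series mostly up to about 92 µM.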 In short, it runs like this: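 Stable hCAR/CYP2B6-2.2kb HepG2 line in DMEM with 10% FBS; compounds (15 concentrations) and 0.75 uM PK11195 final, 24 h at 37 C/5% CO2, then ONE-Glo luminescence after 30 min.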
In assay [20] the target is Thyrotropin receptor (Homo sapiens) (UniProt P16473). The experiment in a line: qHTS assay to identify small molecule agonists of the thyroid stimulating hormone receptor (TSHR) signaling pathway (AID 1224843; calls by dose curve; further: nearly all actives have a fitted effect of over 45% in size). In short, it runs like this: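 HEK293/TSHR, 800 cells/well; cpd 30 min RT; add cAMP-d2 + anti-cAMP-cryptate, 1 h RT; fluorescence read on plate reader. 15-pt titration, n=3.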
Thyrotropin receptor (Homo sapiens), sequence (P16473 whole entry, looked up): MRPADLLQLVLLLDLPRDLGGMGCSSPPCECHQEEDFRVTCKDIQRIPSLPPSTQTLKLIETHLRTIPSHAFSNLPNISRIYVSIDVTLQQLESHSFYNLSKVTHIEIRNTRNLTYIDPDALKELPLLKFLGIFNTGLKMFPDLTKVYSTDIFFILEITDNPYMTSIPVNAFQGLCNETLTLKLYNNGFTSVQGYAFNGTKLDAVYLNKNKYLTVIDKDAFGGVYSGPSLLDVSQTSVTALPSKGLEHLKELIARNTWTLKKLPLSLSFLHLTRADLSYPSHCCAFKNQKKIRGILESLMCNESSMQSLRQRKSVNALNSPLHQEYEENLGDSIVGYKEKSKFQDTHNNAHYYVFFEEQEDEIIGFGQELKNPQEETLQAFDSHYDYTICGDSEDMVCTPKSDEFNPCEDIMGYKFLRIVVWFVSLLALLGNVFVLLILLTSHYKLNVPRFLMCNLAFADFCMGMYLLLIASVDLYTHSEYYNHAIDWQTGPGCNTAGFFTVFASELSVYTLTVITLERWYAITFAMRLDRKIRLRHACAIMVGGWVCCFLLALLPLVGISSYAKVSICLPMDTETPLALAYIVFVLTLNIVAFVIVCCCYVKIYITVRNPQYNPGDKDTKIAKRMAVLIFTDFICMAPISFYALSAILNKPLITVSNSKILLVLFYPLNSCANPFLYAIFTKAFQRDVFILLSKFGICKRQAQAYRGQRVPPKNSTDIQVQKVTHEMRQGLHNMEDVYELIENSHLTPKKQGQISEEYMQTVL

Nuclear receptor subfamily 1 group I member 3 (Homo sapiens), sequence (Q14994 whole entry, looked up): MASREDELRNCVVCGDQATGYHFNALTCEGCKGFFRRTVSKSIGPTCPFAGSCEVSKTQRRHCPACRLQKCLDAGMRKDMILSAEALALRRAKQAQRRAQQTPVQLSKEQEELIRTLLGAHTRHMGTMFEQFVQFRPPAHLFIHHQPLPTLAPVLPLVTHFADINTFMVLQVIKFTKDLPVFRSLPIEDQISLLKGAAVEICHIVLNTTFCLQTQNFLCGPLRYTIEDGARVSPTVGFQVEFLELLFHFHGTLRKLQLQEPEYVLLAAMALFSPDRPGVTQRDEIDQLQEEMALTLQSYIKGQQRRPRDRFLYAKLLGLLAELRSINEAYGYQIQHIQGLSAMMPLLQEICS
Luciferin 4-monooxygenase (Photinus pyralis), sequence (P08659 whole entry, looked up): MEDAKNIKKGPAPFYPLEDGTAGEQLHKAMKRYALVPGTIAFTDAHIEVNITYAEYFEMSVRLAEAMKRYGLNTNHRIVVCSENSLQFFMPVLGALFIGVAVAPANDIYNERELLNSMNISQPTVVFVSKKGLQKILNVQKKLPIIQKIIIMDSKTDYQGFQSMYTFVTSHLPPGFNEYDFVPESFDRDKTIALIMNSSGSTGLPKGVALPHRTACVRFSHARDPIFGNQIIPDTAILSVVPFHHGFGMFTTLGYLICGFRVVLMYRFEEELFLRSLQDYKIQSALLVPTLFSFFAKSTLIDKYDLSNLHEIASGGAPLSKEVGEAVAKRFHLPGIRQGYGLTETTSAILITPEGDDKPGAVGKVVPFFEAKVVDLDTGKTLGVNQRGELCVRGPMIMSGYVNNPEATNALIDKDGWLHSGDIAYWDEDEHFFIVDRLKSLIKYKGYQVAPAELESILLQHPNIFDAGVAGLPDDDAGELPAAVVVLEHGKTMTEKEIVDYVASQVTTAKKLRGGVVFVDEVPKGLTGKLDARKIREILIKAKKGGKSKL

Consider `CN(C)CCOC(=O)COc1ccc(Cl)cc1`, for which the compound was called inactive in assay [1], in assay [8], in [9], in assay [10], in [11] and in assay [12]. Besides, the outcome in assay [15] was inactive. The Potency result in [2], in assay [3], in assay [4], in assay [5], in [6] and in assay [7] was “inactive” in each case. The Potency entry in assay [13] and in assay [14] was “inactive” throughout.
As for `CC(=O)CCC=C(C)C`, the Potency result in assay [2], in assay [3], in [4], in [5], in assay [6] and in assay [7] was “inactive” in each case. In addition, the Potency entry in [13] and in assay [14] was “inactive” in each case. Further, the compound was called inactive in assay [8], in assay [9], in [10], in assay [16], in assay [17] and in assay [11]. Besides, the compound was classed as inactive in [12] and in assay [15].
For the compound `CC(C)CC(C)O` (stereo not drawn), the Potency result in [2], in assay [3], in assay [4], in assay [5], in assay [19] and in assay [6] was “inactive” in each case. Besides, in assay [14], the Potency entry is “inactive”. For the same compound, the call in assay [18], in assay [9], in assay [10], in assay [16] and in assay [15] was inactive.
Consider `c1ccc(Oc2ccccc2)cc1`, for which the Potency entry in [2], in assay [3], in assay [4], in [5], in [19] and in assay [6] was “inactive” each time. Moreover, in assay [14], the Potency result was “inactive”. Besides, the outcome in assay [18], in [9], in assay [10], in [16], in assay [17] and in assay [15] was inactive.
`O=C(O)c1cc2ccccc2cc1O`: the Potency entry in assay [2], in assay [4], in assay [5], in assay [6], in assay [7] and in assay [13] was “inactive” in each case. Also, the Potency entry in assay [14] was “inactive”. The Potency in [3] was 35.3 µM (active) and 31.7 µM (active); in assay [19], 43.3 µM (active). Besides, the call in assay [18], in assay [8], in assay [20], in assay [9], in assay [10] and in [16] was inactive. Further, the call in assay [17], in assay [11], in [12] and in [15] was inactive.
Turning to `Nc1nc(N)nc(-c2ccccc2)n1`, the Potency entry in assay [2], in assay [3], in assay [4], in [5], in [19] and in assay [6] was “inactive” throughout. Besides, the Potency entry in assay [13] and in assay [14] was “inactive” throughout. The compound was classed as inactive in assay [18], in assay [20], in [9], in assay [10], in [16] and in assay [15].
For `CCCCCCCCCCCCCCCC(=O)OC(C)C`, the Potency result in [2], in [3], in assay [4], in [5], in assay [19] and in assay [6] was “inactive” each time. Besides, the Potency result in assay [13] and in assay [14] was “inactive” throughout. Besides, the result in [18], in [9], in assay [10], in [16] and in assay [15] was inactive.
`COc1cc(OC)c(C(=O)CCCN2CCCC2)c(OC)c1`: the Potency entry in assay [2], in assay [3], in [4], in [5], in [19] and in assay [6] was “inactive” in each case. For the same compound, the Potency entry in [14] is “inactive”. Besides, the outcome in [18], in [9], in assay [10], in assay [17] and in assay [15] was inactive.
Regarding `CC(C)(C#N)c1cc(Cn2cncn2)cc(C(C)(C)C#N)c1`, the Potency result in [2], in assay [3], in assay [4], in [5], in [19] and in assay [6] was “inactive” each time. For the same compound, the Potency entry in assay [7], in assay [13] and in assay [14] was “inactive” each time. The compound was classed as inactive in assay [18], in assay [8], in assay [9], in assay [10], in assay [16] and in assay [11]. For the same compound, the result in [12] and in assay [15] was inactive.
For the compound `CCOC(=O)n1ccn(C)c1=S`, the Potency entry in assay [2], in [3], in [4], in assay [5], in assay [6] and in assay [14] was “inactive” each time. Further, the result in assay [20], in [9], in assay [10], in assay [16], in assay [17] and in assay [15] was inactive.
